Screening results: PubChem BioAssay, several laboratories
An excerpt weighted towards active compounds, which were near 5.2% of everything screened.
NR3A LBD binder: modulates the human NR3A ligand-binding domain | NR3A LBD differential scanning fluorimetry, Tm shift; 0% = protein alone, 100% = glycine-bound protein | Tm shift relative to glycine control, % at 25 µM | hit rate 2.5% among 340,000 | AID 1259313;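 active = melting temperature shift of at least 10% of the positive control shift, at one fixed dose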
SKN-1 block: C. elegans SKN-1 inhibition; hit rate 0.49% among 360,000; C. elegans VP596 Pgst-4::GFP/RFP ratio, acrylamide-induced, 24 h; inhibition, % at 21.8 µM; AID 624304;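 active = interference check ratio from 0.5 to 1.5 plus GFP to RFP signal ratio inhibition reaching or exceeding a fixed threshold, cut at about 30% in these data, passing the limit was not always enough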
NadD inh: NadD (S. aureus) enzyme inhibition; purified NadD enzyme, colorimetric absorbance read-out; inhibition, % at 20 µM; hit rate 0.78% among 360,000; AID 602399; in the data active = inhibition above about 26%
Vif imaging: blocks HIV Vif function. HEK293T cells, Vif self-association by quenched fluorescence, imaging, 24 h. inhibition, % at 7.49 µM. hit rate 0.35% among 340,000. AID 602346; in the data active = inhibition above about 50%, passing the limit was not always enough
esBAF inh: inhibitors of esBAF chromatin remodeling in mouse ES cells; Bmi1-luciferase knock-in reporter, 24 h; 100% = twice the neutral-well signal; reporter increase, % at 12.5 µM; hit rate 2% among 350,000; in the data active = activation above about 40%;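 also: a rise in the Bmi1 reporter signal indicates esBAF inhibition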
SMARCA2 activ: increases SMARCA2 function in MMTV reporter cells | MG213 cells, MMTV-luciferase reporter, dexamethasone, overnight | activation, % at 9.1 µM | hit rate 1% among 370,000 | AID 652017; in the data active = activation above about 7.8%
Hits are given with their value; 0 = inactive; ? = inconclusive; - = no result given.

SMILES | NR3A LBD binder | SKN-1 block | NadD inh | Vif imaging | esBAF inh | SMARCA2 activ
O=C(C[C@H]1CC[C@H]2[C@@H](COC[C@@H](O)CN2S(=O)(=O)c2ccccc2Cl)O1)N1CCC(Cc2ccccc2)CC1 | - | - | - | - | 0 | -
Cc1cc(S(=O)(=O)N2CCOCC2)ccc1OCC(=O)NCCN1CCOCC1 | 0 | 0 | 0 | 71.3 | 0 | 0
Cc1ccc(Cc2c(-c3ccc(F)cc3)nc3cc(C)ccn23)cc1 | - | 0 | 0 | 0 | 44.2 | 0
O=C(CN1CCN(S(=O)(=O)c2ccc(Cl)cc2)CC1)Nc1ccc(N2CCOCC2)cc1 | 10 | 0 | 0 | 0 | 0 | 0
Cc1ccc(/C=N\NC(=O)c2cc(OCC(F)(F)F)ccc2OCC(F)(F)F)cc1 | 14 | 0 | 0 | ? | 0 | 0
Nc1nc(COC(=O)c2ccco2)nc(Nc2ccccc2)n1 | - | 0 | 0 | 0 | 48 | 0
COc1ccc(CN(C)C[C@H]2OCCCC[C@@H](C)Oc3ccc(NC(=O)NC4CCCCC4)cc3C(=O)N([C@@H](C)CO)C[C@H]2C)cc1 | - | - | - | - | 0 | -
COc1ccc(NC(=O)c2ccc(-c3ccc(C)c4ccccc34)o2)cc1 | 0 | 0 | 0 | 0 | 0 | 0
Cc1cc(-c2csc(N)n2)c(C)n1-c1ccc(Cl)c(Cl)c1 | 0 | 0 | 36 | - | - | 0
C[C@H](CO)N1C[C@H](C)[C@@H](CN(C)C(=O)c2ccc(F)cc2)Oc2ncc(/C=C/c3ccccc3)cc2C1=O | - | - | - | - | 0 | -
Clc1ccc(-c2cc(CSc3ccccc3)on2)cc1 | 0 | 45 | 0 | 0 | 0 | 0
Cc1c(C(=O)Nc2cc(F)ccc2F)sc2nc3n(c(=O)c12)CCCCC3 | 0 | 0 | 0 | 0 | 71 | 0
Cc1ccc(-c2ccc(C(=O)Nc3cccc(F)c3)o2)c2ccccc12 | 17 | 0 | 0 | 0 | 0 | 0
c1ccc(OCc2cc(-c3ccccc3)no2)cc1 | 0 | 45 | 0 | 0 | - | 0
Cc1cc(O)c(C(C)C)cc1NC(=O)Nc1cc(Cl)ccc1Cl | 0 | 0 | 0 | 0 | 0 | 0
Cc1ccc(NC(=O)c2noc3c2CCCCC3)cc1 | 0 | 0 | 0 | 0 | 0 | 0
Cc1n[nH]c(=S)n1/N=C/c1ccccc1OCc1ccc(Cl)cc1 | 0 | 0 | 0 | 0 | 52 | 0
Cc1cccc(NC(=O)C2C3CCC4C(CCC32)C4(Cl)Cl)c1 (centres undefined) | 13 | 0 | 0 | 0 | 0 | 0
O=C(Nc1ccc(N2CCN(C(=O)c3ccccc3)CC2)c(Cl)c1)c1ccc(Br)o1 | 0 | 0 | 0 | 0 | 0 | 0
CSc1nc2ccc3nc(NC(=O)c4ccc(Cl)s4)sc3c2s1 | 21 | 0 | 0 | 0 | 0 | -
O=C(Cc1ccccn1)NCC[C@@H]1CC[C@@H](NS(=O)(=O)c2ccc(F)cc2)[C@H](CO)O1 | - | - | - | - | 0 | -
O=C(C1CC1)N1C[C@H]2[C@@H](c3ccccc31)[C@H](CO)N2C(=O)Cc1ccccn1 | - | - | - | - | 0 | -
Cc1noc(C)c1S(=O)(=O)Nc1ccc2c(c1)C(=O)N([C@@H](C)CO)C[C@@H](C)[C@H](CN(C)Cc1ccc(C(=O)O)cc1)O2 | - | - | - | - | 0 | -
O=C(Nc1cccc(Cl)c1)N1C[C@H]2[C@@H](c3ccccc31)[C@@H](CO)N2C(=O)C1CCCC1 | - | - | - | - | 0 | -
Cc1cc(NS(=O)(=O)c2ccc(Nc3nc(-c4sc(N)nc4C)cs3)cc2)no1 | 0 | 0 | 36.8 | - | - | -
SMILES | NR3A LBD binder | SKN-1 block | NadD inh | Vif imaging | esBAF inh | SMARCA2 activ
CCNC(=O)C[C@H]1C=C[C@@H](NS(=O)(=O)c2ccc(F)cc2)[C@H](CO)O1 | - | - | - | - | 0 | -
CN1[C@H](C(=O)NCCCN2CCOCC2)[C@@H](CO)[C@@H]2Cn3c(ccc(/C=C/c4ccccc4)c3=O)[C@@H]21 | - | - | - | - | 0 | -
O=C(CN1C(=O)CCS(=O)(=O)c2ccccc21)NCc1ccccc1 | 0 | 37 | 0 | 0 | 0 | 0
COc1ccccc1NC(=O)N(C)C[C@@H]1Oc2cc(Br)ccc2S(=O)(=O)N([C@H](C)CO)C[C@H]1C | - | - | - | - | 0 | -
COc1ccc(-c2ccc3c(N)c(C(=O)c4cccc(OC)c4)sc3n2)cc1 | 17 | 0 | 0 | - | 0 | 0
CN1CCN(C(=O)c2cc(COc3ccccc3)on2)[C@@H](c2ccccc2)C1 | 0 | 0 | 0 | 0 | 64 | 0
O=C(N/N=C/c1coc2ccccc2c1=O)c1ccncc1 | 0 | 0 | 0 | 0 | 0 | 0
Cc1cc(S(=O)(=O)N2CCOCC2)ccc1OCC(=O)N1CCCC1 | 0 | 0 | 0 | 64.6 | 0 | 0
CC[C@@H]1CC=C[C@H]2[C@H]1C(=O)N(Cc1ccccc1)[C@H]2c1ccc(C(F)(F)F)cc1 | 11.5 | 0 | 0 | 0 | 0 | 0
